Results reported in PubChem BioAssay AID2796 (The Scripps Research Institute Molecular Screening Center, 2010).
In all, about 320,000 compounds went through this assay and about 8,000 (2.5%) were called active. The sample holds actives, similar compounds and a random draw of the others, so the mix is not that of the screen. No stated cut-off is given here; in the data, active means activation above about 47%; inactive means the rest.

Target: Aryl hydrocarbon receptor (Homo sapiens) (UniProt P35869)
Assay: AHR activators, primary screen, cell-based, luminescence, luciferase reporter, human (AID 2796);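 further: 0% = vehicle wells and 100% = reference agonist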
Details: AHR-responsive luciferase reporter cells, at 5 µM, stronger effect = higher value

Chain of Aryl hydrocarbon receptor (Homo sapiens) (P35869 whole entry, looked up): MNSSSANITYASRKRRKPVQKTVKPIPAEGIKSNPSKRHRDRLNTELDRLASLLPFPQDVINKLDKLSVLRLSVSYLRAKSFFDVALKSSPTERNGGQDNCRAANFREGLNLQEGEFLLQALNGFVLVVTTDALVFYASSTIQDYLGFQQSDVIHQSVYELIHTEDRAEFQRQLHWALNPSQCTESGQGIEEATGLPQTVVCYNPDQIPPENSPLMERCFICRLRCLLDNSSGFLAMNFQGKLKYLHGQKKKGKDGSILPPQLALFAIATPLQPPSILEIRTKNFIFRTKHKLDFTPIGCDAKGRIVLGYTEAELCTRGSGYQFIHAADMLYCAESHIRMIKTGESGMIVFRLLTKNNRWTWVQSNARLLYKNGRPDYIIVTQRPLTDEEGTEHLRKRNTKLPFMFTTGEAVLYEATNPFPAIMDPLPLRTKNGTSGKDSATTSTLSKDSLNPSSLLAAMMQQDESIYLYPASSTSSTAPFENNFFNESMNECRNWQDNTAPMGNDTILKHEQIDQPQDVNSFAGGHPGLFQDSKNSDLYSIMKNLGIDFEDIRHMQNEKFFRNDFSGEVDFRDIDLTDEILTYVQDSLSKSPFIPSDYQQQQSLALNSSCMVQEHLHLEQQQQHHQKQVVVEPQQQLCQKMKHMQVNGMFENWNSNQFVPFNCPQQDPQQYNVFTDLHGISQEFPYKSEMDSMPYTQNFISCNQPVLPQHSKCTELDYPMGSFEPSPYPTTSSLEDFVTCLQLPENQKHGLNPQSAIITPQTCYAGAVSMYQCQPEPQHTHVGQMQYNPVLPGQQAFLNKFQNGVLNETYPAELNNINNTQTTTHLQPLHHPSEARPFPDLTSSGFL

activation, active:
CCOc1ccc(Nc2oc(Cc3ccccc3)nc2C#N)cc1 58.1%, CCC(C)Sc1nc(C)nc2c1c(=O)n(C)c(=O)n2C (centres undefined) 54%, Cc1ccc2nc(/C(C#N)=C\c3ccc(OC(=O)c4cccs4)cc3)[nH]c2c1 80.8%, CCCCC(=O)Nc1ccc(C(=O)Nc2cc(C(F)(F)F)ccc2Cl)cc1 140%, Cc1cccc(N=C2NN=C(c3c[nH]c4ccccc34)CS2)c1 99.4%, O=C(Nc1cccnc1)c1ccc2c(c1)OCO2 51.4%, Cn1c(=NC(=O)C2CC2)sc2cc(F)cc(F)c21 69.9%, Cc1ccnc(NC(=O)c2ccc(Cl)c([N+](=O)[O-])c2)c1 104%, O=C(Cn1c(NCCO)nc2ccccc21)c1ccc(Cl)cc1Cl 103%, CSc1nc2sc3c(c2c(=O)[nH]1)CCc1ccccc1-3 74%, COc1cc(NC(=O)c2ccc(-c3csc(C)n3)cc2)c(OC)cc1Cl 98.4%, CSC(=S)N/N=C/c1c[nH]c2ccccc12 82%, CCOc1ccc(C(O)Cc2nc3ccccc3n2C)cc1 (centres undefined) 118%, Cc1cc(O)c(C(=O)/C=C/c2c(F)c(F)c(F)c(F)c2F)c(=O)o1 99.4%, COc1ccc(/C=C(\C#N)c2c[nH]c3ccccc23)cc1 53.6%, O=C(Nc1cc(S(=O)(=O)Nc2ccc(Cl)cc2)ccc1O)c1ccc(F)cc1F 111%, COc1ccc(NC(=O)c2ccco2)cc1NC(=O)c1ccc(C#N)cc1F 96.2%, CCCOc1ccc(Cn2ccnc2)cc1[N+](=O)[O-] 59.2%

activation, inactive:
CCN(C(=O)COC(=O)c1ccc(COc2ccc3c(C)cc(=O)oc3c2)cc1)C1CCS(=O)(=O)C1 (centres undefined) 1.82%, O=C(NCc1ccc2c(c1)OCO2)C(=O)NCC1OCCN1S(=O)(=O)c1ccc(F)cc1 (centres undefined) 1.35%, COC(=O)/C(=C\Nc1ccccc1)NC(=O)c1ccc(Cl)cc1Cl 1.34%, NS(=O)(=O)c1ccc2nc(NC(=O)CS(=O)(=O)c3ccc(F)cc3)sc2c1 8.79%, Cc1cc(=O)oc2cc(OCC(=O)N3CCN(c4ccc(F)cc4)CC3)c(Cl)cc12 -0.42%, Cc1nn(-c2ccccc2)c(=O)c2noc(C)c12 -0.28%, NC(=O)c1oc2ccccc2c1NC(=O)Cc1ccccc1 0.99%, CC(C)NC(=O)COCc1cc(-c2ccc3c(c2)OCO3)on1 14.2%, CNc1ccc([N+](=O)[O-])cc1C(=O)O -2.24%, COc1cc(/C=C2/C(=O)ON=C2C)ccc1OCc1ccccc1F 0.62%, Cc1cc(Br)ccc1NC(=O)CN(C)C(=O)CN1C(=O)NC2(CCCC2)C1=O 1.62%, CCOc1ccc(S(=O)(=O)Nc2nc3cc(OC)ccc3s2)cc1 -1.36%, CCC(CO)Oc1cc(NC(=O)c2cccc3ccccc23)c2ncn(C(C)C)c2c1 (centres undefined) 5.86%, Cc1ccc2occ(/C=N/NC(=O)c3ccccc3C)c(=O)c2c1 6.34%, Cc1ccc(NC2CCCN(C(=O)CCc3cn[nH]c3)C2)cc1C (centres undefined) 11.1%, COc1ccc(Nc2nc(-c3cccnc3)nc3ccccc23)cn1 -0.65%, Cn1cc(CCC(=O)NCc2ccc3c(c2)OCO3)c2ccccc21 8.58%, CN(C)c1ccnc2sc(C(=O)c3ccccc3)c(N)c12 15.9%, COc1ccc(OC)c(-c2csc(NC(=O)COC(=O)C3CC3)n2)c1 -1.02%, Cc1ccc(C)c(NC(=O)COC(=O)Cn2c(C)csc2=O)c1 2.35%, CCN(CC)c1ccc(C(=O)N/N=C/c2ccc(N3CCOCC3)cc2)cc1 19%, NC(=O)c1c(NC(=O)CSc2nnc(-c3ccco3)n2N)sc2c1CCCC2 19.8%, Cc1cc(=O)oc2c(C(=O)c3ccccc3)c(OCC(N)=O)ccc12 3.98%, CCC(c1nnnn1Cc1ccco1)N(CCc1ccccc1)Cc1cc2cccc(C)c2[nH]c1=O (centres undefined) 19.4%, COc1ccc(/C=N/n2c(C)cc(C)cc2=O)cc1 -0.2%, CCN(CCCNC(=O)CSc1cc(=O)n(C)c2cc(Cl)ccc12)Cc1ccccc1 -0.33%, CCOc1ccccc1CN1CCN(C2CCC2)CC1CCO (centres undefined) -2.26%, O=C(CCN1C(=O)[C@H]2CC=CC[C@H]2C1=O)NCc1nc(-c2ccccc2)no1 1.79%, CCCCc1ccc(NC(=O)NCc2cccnc2)cc1 7.22%, N#CCCCn1c(O)c(N=NC(=O)C(O)c2ccccc2)c2ccccc21 (centres undefined) 6.74%, CCOC(=O)Cc1ncccc1C(=O)Nc1ccc(OC)cc1 2.4%, O=S(=O)(O)c1nc2ccccc2n1Cc1ccc(Cl)cc1Cl 3.2%, CCN(CC(=O)Nc1c(F)cccc1F)C(=O)C1CCC1 -0.62%, NC(=O)C1(N2CCCCC2)CCN(C(=O)c2ccc(C#Cc3ccccc3)o2)CC1 0.68%, O=C(COC(=O)/C=C/c1cccc(Cl)c1)NCc1cccs1 1.89%, CC(C)NC(=O)CSc1ccccc1C(=O)NCc1ccc2c(c1)OCO2 1.44%, COc1ccc(NC(=O)C2=C(C)NC(=O)NC2c2ccccc2[N+](=O)[O-])cc1 (centres undefined) 2.47%, CCOC(=O)N1CCC(Nc2c(NCCCN3CCN(c4ccc(OC)cc4)CC3)c(=O)c2=O)CC1 1.99%, O=C1C(=O)N(c2ccccc2)c2ccccc21 0.42%, CC1CC(=O)Nc2ccccc2N1C(=O)COc1ccc2cc(Br)ccc2c1 (centres undefined) 2.14%, CCOc1ccc(CN2CCN(Cc3ccon3)CC2CCO)cc1 (centres undefined) 7.62%, Cn1c(=O)c(Sc2ccc(Cl)cc2)c(O)c2ccccc21 6.8%, CCCOc1ccccc1-c1nc(SCCC(=O)O)n[nH]1 10.6%, CC(C)CNC(=S)Nc1ccc(F)cc1 -0.24%, COc1ccc(CCNC(=O)C(=O)NCC2CCNCC2)cc1OC -0.68%, Nc1ccccc1/C=N\N=C/c1ccccc1N 38.4%, O=C(Nc1nnc(COc2ccccc2)s1)Nc1ccccc1F 10.9%, O=C(O)CCN1C(=O)CC2(CCCCC2)C1=O -1.21%, CCn1c(CN2C(=O)CSc3ccccc32)n[nH]c1=S 1.51%, COc1ccc(C(=O)COC(=O)c2ccc3ccccc3n2)cc1 2.48%, CCCCCC(=O)N1CCN(S(=O)(=O)c2ccc3c(c2)OCCCO3)CC1 1.73%, COc1ccc(C(=O)NCC(=O)N/N=C/c2ccc([N+](=O)[O-])s2)cc1OC -1.7%, CCOC(=O)CSc1nc2ccc(C)cc2[nH]1 1.6%, COC(=O)c1ccc(NC(=O)CSc2nc(N)c(NC(=O)c3ccc(Br)o3)c(=O)[nH]2)cc1 -1.66%, O=C1c2ccccc2C(=O)N1c1cccc2ccccc12 0.6%, C=CCN1C(=O)C2(OCCCO2)c2cccc(Cl)c21 -2.96%, CC(C)CC1NC(=O)c2cc(Cl)ccc2-n2c1nc1ccccc1c2=O (centres undefined) 20.2%, COc1ccccc1NC(=O)[C@H](COCc1ccccc1)NC(=O)OC(C)(C)C 13.7%, CCCCn1c(SCC(=O)N2CCOCC2)nc2c1c(=O)n(C)c(=O)n2C 0.02%, Cc1ccc(NC(=O)COC(=O)CNC(=O)c2ccc(Cl)cc2Cl)cc1S(=O)(=O)N1CCOCC1 -1.57%, O=C(Nc1ccccc1)c1ccc2c(c1)OCCCO2 -1.81%, CCOCCCNC(=O)C(NC(=O)CNC(=O)c1ccccc1)c1ccc(C)cc1 (centres undefined) 0.56%, CC1CC(C)CN(C(=O)C2CC(=O)N(c3ccc(F)cc3)C2)C1 (centres undefined) -4.43%, CCCCNC(=O)C1(c2ccc(OC)cc2)CCOCC1 0.03%, COc1ccc([N+](=O)[O-])cc1NC(=O)CC1SC(=Nc2cccc(C)c2C)N(/N=C(\C)c2ccc(C)cc2)C1=O (centres undefined) 2.69%, CC(=O)n1cc([C@H]2C=C(C(=O)N3CCOCC3)O[C@@H](OCc3ccc(CO)cc3)C2)c2ccccc21 3.74%, Cn1c(=O)n(C)c2cc(/C=N/NC(=O)c3cccc(Br)c3)ccc21 31.6%, CO/N=C/c1ccc(N2CCN(C(=O)c3cccc(Cl)c3)CC2)c([N+](=O)[O-])c1 -0.18%, O=C(CSc1nnc(SCc2ccc(F)cc2)s1)Nc1ccc(C(=O)O)cc1 -0.59%, CCN1CN(Cc2ccccc2)CNC1=S 2.74%, CN1CCN(/N=C/c2ccc(-c3ccc([N+](=O)[O-])cc3)o2)CC1 38.6%, Cc1nc2ccccc2c(=O)n1NC(=O)c1ccccc1 -1.87%, CC(C)OC(=O)CN1CCN(c2ccc(Cl)cc2)CC1 1.24%, Cc1ccc(OCc2n[nH]c(=S)n2-c2ccccc2)cc1 2.23%, Nc1c(C(=O)c2cccs2)sc2nsc(SCCN3CCCCC3)c12 25.2%, CCN(CC(=O)Nc1ccccc1C(F)(F)F)C(=O)C1CCN(C(=O)Nc2ccccc2)CC1 0.13%, COc1ccc(N2C(=O)c3ccccc3NC2c2ccc(OC)c(CN3CCOCC3)c2)cc1 (centres undefined) 4.09%, CC(=O)Nc1cccc(-c2nc3ccccc3s2)c1C -9.79%, Cc1occc(=O)c1OCc1c(Cl)cccc1Cl 2.86%, CCOC(=O)c1cc2ccccc2n1CC(=O)c1ccccc1 24%, Cc1ccc(NC(=O)CSc2cccc3cccnc23)c(C)c1 10.7%
